A selection: hits, their analogues and other compounds. The true share with any hit is near 17%.
TGFb inhibitor = blocks TGF-b signaling; HepG2 CAGA-GFP TGF-b/SMAD3 reporter, GFP fluorescence, 18 h; TGF-beta stimulated, 500 pg/mL final; Potency, µM (top dose mostly 46.1 µM), inactives show at the top dose activity, negative = inhibition, actives largely listed as inhibitors; 410,000 compounds, 1.2% hits; AID 588855; also: % is scaled to controls: 0 for no effect and ±100 for the full control effect; nearly all actives have a fitted effect of over 65% in size
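GFP signal (ex488/em500-530) from TGF-beta-stimulated HEPG2 CAGA-GFP cells, 500 pg/mL final, 18 h at 37 degrees C in DMEM plus 1% FBS, normalized to unstimulated and DMSO-stimulated controls.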
TDP1 cell noCPT = qHTS for Inhibitors of human tyrosyl-DNA phosphodiesterase 1 (TDP1): qHTS in cells in absence of CPT; DT40 Tdp1-/- hTDP1 cells, no CPT, ATP luminescence, 48 h; Potency, µM (top dose mostly 46.2 µM), for the others: at the top dose activity change, negative = growth inhibition, most hits filed as inhibitors; 420,000 compounds, 15% hits; AID 686978, 2013; also: % is scaled to controls: 0 for no effect and ±100 for the full control effect; nearly all actives have a fitted effect of over 55% in size
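Seeded 400 DT40-hTDP1 cells/well (vehicle DMSO, no 20 nM CPT); pinned compounds; ≥48 hr at 37 °C; CellTiter-Glo luminescence as viability measure.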
DT40 TDP1 CPT = DT40-hTDP1 cell growth loss with CPT; chicken DT40 Tdp1-/-;hTDP1 cells + 20 nM CPT, ATP luminescence, 48 h; 420,000 compounds, 12% hits; Potency, µM (doses to about 46.2 µM), for inactives: at the top dose activity change, negative = growth inhibition, hits mostly inhibitors; AID 686979; also: % is scaled to controls: 0 for no effect and ±100 for the full control effect; nearly all actives have a fitted effect of over 55% in size
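Cell growth measured by CellTiter-Glo luminescence after a minimum 48 h, 37 C compound exposure with 20 nM CPT in Tdp1-knockout DT40 cells stably expressing hTDP1, seeded 400/well; qHTS titration format.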
HepG2 viability = kills HepG2 cells in TGF-b inhibitor counter-screen; HepG2 CAGA-GFP viability, ATP luminescence, 18 h; Potency, µM (series often up to 46.1 µM), without a hit: top-dose activity change, negative = cytotoxicity, most hits filed as cytotoxic; 410,000 compounds, 0.76% hits; AID 588856
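CellTiter-Glo luminescence gave cytotoxicity after 18 hours at 37 degrees C. The cells were HepG2 CAGA-GFP in 1% FBS DMEM, stimulated with 500 pg/mL TGF-beta after compound addition. %Activity was normalised to no-cell wells (complete cell-killing) and DMSO (no toxicity), and curves were fitted and classified.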
S2 tox = cell viability loss in ATXN counter-screen | 400,000 compounds, 0.49% hits | Potency, µM (highest dose often 56.7 µM), hits mostly cytotoxic | S2 cells (HEK-293 line with an ATXN2-luciferase reporter) viability, CellTiter-Fluor protease fluorescence, 24 h; also: nearly all actives have a fitted effect of over 40% in size
ATXN2 expr inh = ATXN2 expression inhibition | HEK-293 ATXN2-luciferase reporter, luminescence, 24 h | Potency, µM (highest dose often 57 µM), for inactives: top-dose activity change, negative = inhibition, actives largely listed as inhibitors | 360,000 compounds, 0.72% hits; also: % is scaled to controls: 0 for no effect and ±100 for the full control effect; nearly all actives have a fitted effect of over 55% in size
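ATXN2-luciferase reporter cells (luciferase flanked by upstream and downstream ATXN2 gene portions) were treated 24 h at 37 °C with compounds at up to 57 uM. SteadyGlo luminescence gave expression; GF-AFC fluorescence gave viability.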
* marks the source's active call; other numbers are inactive results; i = inactive; ? = inconclusive; . = no result given; [ ] = dose if it differs, or a comment. Calls follow the shape of the dose curve; as a rule, active = well fitted curve in the direction sought with a large enough effect; inconclusive = small, poorly fitted or top-dose-only effect, or another doubt; inactive = no such curve, though single readings can be large; an effect the other way counts as inactive or inconclusive. Potency is read from the fitted curve at half-maximal effect.

SMILES	TGFb inhibitor	TDP1 cell noCPT	DT40 TDP1 CPT	HepG2 viability	S2 tox	ATXN2 expr inh
Cc1ccc(SCc2[nH]nc3c2C(c2ccc(C)o2)C(C#N)=C(N)O3)cc1 (centres undefined)	?	16µM*	16µM*	-69%	i	-17%
CCN(CC(=O)Nc1ccc(C(=O)Nc2ccc(OC)cc2)cc1)Cc1nc2ccccc2c(=O)[nH]1	-13%	23µM*	?	-35%	?	.
Cc1ccc(Oc2nc3ccccn3c(=O)c2/C=C(\C#N)C(=O)NC2CCS(=O)(=O)C2)c(C)c1 (centres undefined)	8%	?	?	-9%	i	.
CN1CCc2nc(SCc3ccc(C(C)(C)C)cc3)c(C#N)cc2C1	-9%	?	23µM*	-40%	i	-12%
COc1ccc(C(=O)CN2C3=NCCCN3c3ccccc32)cc1OC	-4%	16µM*	21µM*	-13%	i	-19%
CCOC(=O)C1=C(COC(=O)Cc2ccccc2[N+](=O)[O-])NC(=O)NC1C (centres undefined)	-3%	-24%	-13%	14%	i	.
CCOC(=O)c1c(C)oc2c(F)c(F)c(F)c(F)c2c1=O	-25%	21µM*	16µM*	-6%	?	32µM*
CC(=O)N1N=C(c2cccc(NS(=O)(=O)c3ccc(C)cc3)c2)CC1c1ccco1 (centres undefined)	-15%	?	?	-5%	i	13%
CCCCCCCCn1ccc(=N)cc1	-24%	1.8µM*	2.1µM*	-32%	?	?
Cc1cc(C(=O)OCn2nnc3ccccc3c2=O)c(C)n1-c1ccccc1	-4%	18µM*	?	2%	i	44%
CCOc1cc(C2C3=C(CC(C)(C)CC3=O)N(CCOC)C3=C2C(=O)CC(C)(C)C3)ccc1O	0%	-15%	2%	1%	i	.
Cc1nn(-c2ccccc2)c(N)c1Sc1ccccc1[N+](=O)[O-]	-7%	16µM*	?	-27%	i	-3%
CN1CCN(C(=O)c2ccc(-c3ccc(F)c(F)c3)c3ccoc23)CC1	5%	16µM*	16µM*	-11%	i	-1%
COc1ccc(C(CNC(=O)Cc2ccccc2)N2CCCCC2)cc1 (centres undefined)	6%	?	?	-15%	i	-9%
OC[C@H]1O[C@@H](Oc2ccc(O)cc2)[C@H](O)[C@@H](O)[C@H]1O	.	.	.	.	.	9%
Cc1ccc2c(c1)C1(C(=O)N2)N2CCCC2C(C(=O)c2ccc3ccccc3c2)C12C(=O)Nc1ccccc12 (centres undefined)	?	?	16µM*	-183%	i	25%
CC(C)(C)OC(=O)N1C[C@H](O)C[C@H]1C(=O)OCC(=O)c1ccc([N+](=O)[O-])cc1	0%	?	16µM*	-6%	i	-15%
O=C(Nc1cnc2ccccn2c1=O)c1ccc(Cl)cc1	4%	-14%	-14%	16%	i	49%
O=c1nc(/C=C/c2cc([N+](=O)[O-])ccc2Cl)cc(C(F)(F)F)[nH]1	1%	23µM*	?	1%	?	?
CCOC(=O)c1ccc(N/C=C/C(=O)C(C)(C)C)cc1	10%	-14%	-12%	-25%	i	90%
O=C(NCCCN1CCOCC1)c1ccc(Sc2ccccc2Cl)c([N+](=O)[O-])c1	-24%	?	?	-4%	i	-14%
Cc1ccc(S(=O)(=O)N2CCC(=O)N([C@H](COCc3ccc(Cl)c(Cl)c3)Cc3ccccc3)CC2)cc1	.	?	?	.	?	11%
Cn1c(SCC(=O)NC2CC2)nnc1-c1ccco1	2%	0%	-5%	4%	i	4%
CCN1CCN(Cc2ccc(NC(=O)c3ccc(C)c(NC(=O)c4ccc5n[nH]nc5c4)c3)cc2C(F)(F)F)CC1	?	-1%	-1%	-26%	i	-5%
COc1ccc(S(=O)(=O)N2CCN(CC(=O)NC(C)c3cccs3)CC2)cc1 (centres undefined)	-3%	?	4%	-24%	i	.

Screening data (PubChem BioAssay)
